This passage reports composite z-score and z-score results from PubChem BioAssay.

Active and inactive are the calls of the source. Unless noted, no rule for the calls is given here.

Assay [1] has as its system Wnt5a (protein binding on small-molecule microarray). The assay can be described thus: Wnt5a binders on small-molecule microarray, primary screen, biophysical, 635/667 nm fluorescence (AID 1142).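 Also: fluorescence read at 667 nm with signal to noise per printed feature.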 Particulars: 635 nm fluorescence, higher = more signal.
Assay [2] is described as follows: cell viability in Huh7 cells, primary screen, cytotoxicity control for HCV replication inhibitor project, CellTiter-Glo luminescence, basal, 48 h (AID 1143).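 Also: Huh7 hepatoma cells carrying a hepatitis C replication reporter with no stimulus; test concentration not given here.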 The conditions noted are these: Huh7 HCV replicon, higher = more signal, called active from +8 up or from −8 down.
Assay [3] is described as follows: P. aeruginosa biofilm formation inhibitors, primary screen, PAO1 strain, BacTiter-Glo luminescence, LB-PBS (AID 1144). The conditions noted are these: 12 h, higher = more signal.
Assay [4] in a line: CREB reporter modulators without forskolin, primary screen, cell-based, PC12, CRE-LacZ reporter, unstimulated (AID 1145). Particulars: no forskolin, luminescence, 4.5 h, higher = more signal, called active from +8 up or from −8 down.
Assay [5] in a line: CREB reporter modulators under forskolin, primary screen, cell-based, PC12, CRE-LacZ reporter, forskolin-stimulated (AID 1146).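 Also: PC12 cells with 6xCRE LacZ reporter stimulated by forskolin 10 µM; beta-galactosidase reporter signal reflecting CREB driven transcription.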 The conditions noted are these: luminescence, 4.5 h, higher = more signal, called active from +8 up or from −8 down.
Assay [6] deals with Streptavidin (Streptomyces avidinii) (UniProt P22629). The assay can be described thus: streptavidin binders on small-molecule microarray, primary screen, artefact control for SMM compound annotation, biophysical, 635/667 nm fluorescence (AID 1147).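 Also: signal reflects streptavidin binding to arrayed compounds as a control protein.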 The conditions noted are these: streptavidin binding, higher = more signal.
Streptavidin (Streptomyces avidinii), sequence (P22629 whole entry, looked up): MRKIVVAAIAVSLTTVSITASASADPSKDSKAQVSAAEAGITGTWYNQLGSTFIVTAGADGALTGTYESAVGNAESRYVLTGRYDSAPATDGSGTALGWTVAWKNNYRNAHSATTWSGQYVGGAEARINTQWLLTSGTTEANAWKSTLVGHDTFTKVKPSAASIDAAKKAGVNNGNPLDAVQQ
The nature of assay [7]: small-molecule binders of probe aInhba, primary screen, biochemical, small-molecule microarray, 635/667 nm fluorescence (AID 1148).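 Also: score merges 667nm spot fluorescence with signal-to-noise for antibody binding to printed compounds.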 Particulars: higher = more signal.
The target of assay [8] is Torsin-1A (Homo sapiens) (UniProt O14656). The assay can be described thus: torsin A binders from cell lysate, primary screen, small-molecule microarray, wild-type, 635/667 nm (AID 1149). The conditions noted are these: COS7 hTOR1A-WT lysate, 635 nm fluorescence, higher = more signal.
Torsin-1A (Homo sapiens), sequence (O14656 whole entry, looked up): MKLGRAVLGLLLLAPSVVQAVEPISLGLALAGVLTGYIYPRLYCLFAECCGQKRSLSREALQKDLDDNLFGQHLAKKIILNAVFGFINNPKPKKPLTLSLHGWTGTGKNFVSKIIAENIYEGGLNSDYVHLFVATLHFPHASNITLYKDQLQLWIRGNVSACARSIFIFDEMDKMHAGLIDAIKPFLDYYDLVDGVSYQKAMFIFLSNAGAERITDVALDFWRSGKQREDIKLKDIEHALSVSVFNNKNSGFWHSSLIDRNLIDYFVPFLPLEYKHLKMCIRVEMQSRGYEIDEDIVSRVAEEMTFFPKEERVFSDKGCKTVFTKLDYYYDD
Assay [9] shares this target. The assay can be described thus: small-molecule binders of mutant TOR1A in lysate, primary screen, cell lysate, small-molecule microarray, COS7 lysate, 635/667 nm fluorescence (AID 1150).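 Also: score pools 667 nm emission and signal to noise measuring lysate protein binding.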 Particulars: COS7 hTOR1A mutant lysate, 635 nm fluorescence, higher = more signal.
Assay [10] has as its system Sonic hedgehog protein (Shh). In words: small-molecule binders of Shh protein, primary screen, biochemical, small-molecule microarray, 635/667 nm fluorescence (AID 1151).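 Also: Shh protein binding to compounds spotted on small-molecule microarray slides; score combines spot fluorescence intensity with signal-to-noise across triplicate slides.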 The conditions noted are these: small-molecule microarray binding, 635 nm fluorescence; higher = more signal.

As to `CCCN1C(=O)[C@]2(COC(c3ccc(OCCCO)cc3)=N2)Cc2ccccc21`, the composite z-score turned out to be 0.526 in assay [1]; 0.0066 in assay [6]; 0.0756 in assay [7]; 0.416 with Torsin-1A (Homo sapiens) [8]; 0.01 with Torsin-1A (Homo sapiens) [9]; 0.184 in assay [10]. For the same compound, the z-score is -1.62 (inactive) in assay [2], 0.786 (inactive) in assay [3], 0.913 (inactive) in assay [4] and -1.39 (inactive) in [5].
For the compound `CCOC(=O)C[C@H]1[C@H](OC(=O)c2ccccc2-c2ccccc2)[C@@H](NC(=O)Cc2ccc(OC)cc2)c2cc(OCCCO)ccc2N1C(=O)c1ccccc1`, the composite z-score is 0.222 in assay [1]; -0.105 in [6]; -0.287 in assay [7]; -0.259 with Torsin-1A (Homo sapiens) [8]; 0.405 with Torsin-1A (Homo sapiens) [9]; -0.127 in assay [10]. Further, the z-score was -0.0369 (inactive) in [2], 0.817 (inactive) in assay [3], 4.57 (inactive) in assay [4] and 2.83 (inactive) in assay [5].
Turning to `O=C1OCC=C[C@H]2OC34C=CCN(c5ccc(Cl)cc5)C(=O)[C@H]3N(CCCCCCO)C(=O)[C@@H]4[C@@H]12` (stereo not given in full), the composite z-score in assay [1] is -0.557; in [6], -0.857; in assay [7] it was -0.0494; in the assay with Torsin-1A (Homo sapiens) [8], -1.39; with Torsin-1A (Homo sapiens) [9], -1.21; in [10], -0.38. The z-score is -0.652 (inactive) in assay [2], 1.36 (inactive) in [3], 1.41 (inactive) in assay [4] and -0.0889 (inactive) in assay [5].
Take `O=C1O[C@H](c2ccccc2)[C@H](c2ccccc2)N2[C@H]1[C@@H](C(=O)O)[C@]1(C(=O)Nc3ccc(C#CC4(O)CCCCCC4)cc31)[C@H]2c1ccc(OCCO)cc1`: the composite z-score in assay [1] is -0.0477; in assay [6], 1.52; in assay [7] it was 0.122; with Torsin-1A (Homo sapiens) [8], 0.477; with Torsin-1A (Homo sapiens) [9] it was 0.617; in assay [10], 0.258. Besides, the z-score was -0.551 (inactive) in [2], -1.01 (inactive) in [3], 5.5 (inactive) in [4] and 14.7 (active) in assay [5].
As to `COCCOC(=O)N1C(=O)[C@@]2(c3cc(C#CCC(C(=O)OC)C(=O)OC)ccc31)[C@H](C(=O)N1CCN(c3ncccn3)CC1)[C@H]1C(=O)O[C@H](c3ccccc3)[C@H](c3ccccc3)N1[C@@H]2c1ccc(OCCO)cc1`, the composite z-score in [1] was 0.148; in assay [6], 0.392; in assay [7] it was -0.0221; in the assay with Torsin-1A (Homo sapiens) [8], 0.2; with Torsin-1A (Homo sapiens) [9], 0.542; in [10] it was 1.3. Also, the z-score in assay [2] is -3.18 (inactive); in assay [3], -1.66 (inactive); in assay [4], -1.83 (inactive); in assay [5], -1.08 (inactive).
